Source: the supplement of paper PMC4962491
Several values for one entry are separate records, joined by “and”; a condition that tells them apart may be missing. Identical values can stand only once. ± gives the standard deviation of the averaged measurements. Whole data set: some 1,600 compounds, median “mitochondrial oxygen consumption rate normalised to cell number, Z score over the library” near 0.065, cut for the lowest 2% near -2.2. This excerpt belongs to a sample that is enriched for the lowest values.

What follows are molecules tested on FaDu (assay: mitochondrial oxygen consumption rate normalised to cell number, Z score over the library; higher = higher oxygen consumption (negative = OCR reduction)). Conditions: treatment time 24 h; assay medium: 5 mM galactose, 5 mM pyruvate, 4 mM glutamine; 10 µM.
Protocol: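 Primary screen: FaDu cells were incubated 24 h with Pharmakon 1600 / TDI oncology set compounds at 2 or 10 uM. Mitochondrial-specific OCR (basal minus 2 uM antimycin A) was measured on a Seahorse XF96 in assay medium with 5 mM galactose, 5 mM pyruvate and 4 mM glutamine, then corrected for Hoechst cell number and expressed as a Z score […]. Compounds that cut cell number by >66% were excluded. Two repeats.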

Row | Structure (SMILES) | mitochondrial oxygen consumption rate normalised
1 | CC(C)NCC(O)COc1cccc2ccccc12 (racemic) | -0.291 ± 0.42
2 | CC[n+]1c(-c2ccccc2)c2cc(N)ccc2c2ccc(N)cc21 | -2.32 ± 0.27
3 | CS(=O)(=O)Nc1ccc([N+](=O)[O-])cc1Oc1ccccc1 | 0.196 ± 0.72
4 | COc1cc(NS(C)(=O)=O)ccc1Nc1c2ccccc2nc2ccccc12 | -2.77 ± 0.43
5 | CC(=O)Oc1c(C)c(C)c2c(c1C)CCC(C)(CCCC(C)CCCC(C)CCCC(C)C)O2 (stereo not drawn) [alpha-TOCHOPHERYL ACETATE] | -0.281 ± 0.21
6 | O=C1c2ccccc2C(=O)C1c1ccc(Cl)cc1 | 0.0788 ± 0.46
7 | CC(O)C(=O)[O-].[Na+] (stereo not given) | 1.11 ± 0.92
8 | CC(=O)Nc1ccc(S(=O)(=O)Nc2ccc([N+](=O)[O-])cc2)cc1 | 1.45 ± 0.4
9 | NCCCS(=O)(=O)O | -0.855 ± 0.32
10 | C#CCC(Cc1cnc2nc(N)nc(N)c2n1)c1ccc(C(=O)N[C@@H](CCC(=O)O)C(=O)O)cc1 (stereo not given in full) [Pralatrexate] | 0.0598 ± 0.75
11 | Nc1ccc(S(=O)(=O)O)cc1.Nc1ccc(S(=O)(=O)O)cc1.[Zn] | 1.04 ± 0.43
12 | C[C@@H]1O[C@@H](OC[C@H]2O[C@@H](Oc3c(-c4ccc(OCCO)c(OCCO)c4)oc4cc(OCCO)cc(O)c4c3=O)[C@H](O)[C@@H](O)[C@@H]2O)[C@H](O)[C@H](O)[C@H]1O | -0.575 ± 0.55
13 | CC(C)CCC[C@@H](C)[C@H]1CC[C@H]2[C@@H]3CC=C4C[C@@H](O)CC[C@]4(C)[C@H]3CC[C@]12C | -0.87 ± 0.089
14 | O=C(c1cccnc1)N1CCOCC1 | -0.217 ± 0.94
15 | COc1cc(NS(=O)(=O)c2ccc(N)cc2)ncn1 | 0.47 ± 0.61
16 | NCC(O)CC(=O)O (stereo not given) | -0.332 ± 0.83
17 | CN1C(=O)CC(C)(c2ccccc2)C1=O (stereo not given) | -0.314 ± 0.74
18 | CCCCCCCCCc1ccc(OCCOCCOCCOCCOCCOCCOCCOCCOCCO)cc1 | -3.66 ± 0.45
19 | CCCCOc1ccc(CC(=O)NO)cc1 | -0.625 ± 0.84
20 | CCCCOc1ccc(OCCCN2CCOCC2)cc1 | -0.434 ± 0.23
21 | CC(=O)Oc1ccccc1C(=O)Nc1ncc([N+](=O)[O-])s1 | -2.45 ± 0.1
22 | CC(=O)Nc1ncc([N+](=O)[O-])s1 | 0.857 ± 0.27
23 | CC(=O)Oc1ccccc1C(=O)O | 0.27 ± 0.45

Row | Structure (SMILES) | mitochondrial oxygen consumption rate normalised
24 | CN(C)[C@@H]1C(O)=C(C(N)=O)C(=O)[C@@]2(O)C(O)=C3C(=O)c4c(O)cccc4[C@@](C)(O)[C@H]3[C@H](O)[C@@H]12 | 0.305 ± 0.067
25 | Cn1c(=O)c2[nH]c(Br)nc2n(C)c1=O | 0.142 ± 0.29
26 | O=C(CCBr)N1CCN(C(=O)CCBr)CC1 [Pipobroman] | -0.527 ± 1.4
27 | O=C(CCBr)N1CCN(C(=O)CCBr)CC1 | 1.32 ± 1.1
28 | CCC1(C)OC(=O)N(C)C1=O (stereo not given) | 0.0479 ± 0.05
29 | CN1C(C(=O)Nc2ccccn2)=C(O)c2sc(Cl)cc2S1(=O)=O | -0.183 ± 0.66
30 | Oc1ccc(Cl)c2cccnc12 | 0.469 ± 0.61
31 | Oc1c(I)cc(I)c2cccnc12 | 0.968 ± 0.98
32 | O=[N+]([O-])c1ccc(O)c2ncccc12 | -2.21 ± 0.14
33 | CCCCCCCC/C=C\CCCCCCCC(=O)O.NCCO | -0.00915 ± 0.76
34 | CC[C@H]1OC(=O)[C@H](C)[C@@H](O[C@H]2C[C@@](C)(OC)[C@@H](O)[C@H](C)O2)[C@H](C)[C@@H](O[C@@H]2O[C@H](C)C[C@H](N(C)C)[C@H]2O)[C@](C)(O)C[C@@H](C)[C@@H]2N[C@@H](COCCOC)O[C@H]([C@H]2C)[C@]1(C)O | -0.149 ± 0.29
35 | CC[C@@]1(O)C(=O)OCc2c1cc1n(c2=O)Cc2cc3c(CN(C)C)c(O)ccc3nc2-1 | -4.46 ± 0.19
36 | CCc1c2c(nc3ccc(OC(=O)N4CCC(N5CCCCC5)CC4)cc13)-c1cc3c(c(=O)n1C2)COC(=O)[C@]3(O)CC | -1.11 and -2.18
37 | CNC(=O)c1cc(Oc2ccc(NC(=O)Nc3ccc(Cl)c(C(F)(F)F)c3)cc2)ccn1 | -2.31 ± 0.25
38 | C#C[C@]1(OC(C)=O)CC[C@H]2[C@@H]3CCC4=CC(=NO)CC[C@@H]4[C@H]3CC[C@@]21CC (mixture of isomers) | 1.1 ± 0.091
39 | CC(C)(C)CC(=O)OCC(=O)[C@@]1(O)CC[C@H]2[C@@H]3CCC4=CC(=O)C=C[C@]4(C)[C@H]3[C@@H](O)C[C@@]21C | -0.63 ± 0.68
40 | COc1cc([C@@H]2c3cc4c(cc3[C@@H](O[C@@H]3O[C@@H]5CO[C@@H](C)O[C@H]5[C@H](O)[C@H]3O)[C@H]3COC(=O)[C@H]23)OCO4)cc(OC)c1O | -1.53 ± 0.61
41 | COc1cc([C@@H]2c3cc4c(cc3[C@@H](O[C@@H]3O[C@@H]5CO[C@@H](c6cccs6)O[C@H]5[C@H](O)[C@H]3O)[C@H]3COC(=O)[C@H]23)OCO4)cc(OC)c1O | -3.75 ± 0.66
42 | COc1cc([C@@H]2c3cc4c(cc3[C@@H](O[C@@H]3O[C@@H]5CO[C@@H](C)O[C@H]5[C@H](O)[C@H]3O)[C@H]3COC(=O)[C@H]23)OCO4)cc(OC)c1O [Etoposide] | -0.0499 ± 0.023
43 | Nc1ccc2cc3ccc(N)cc3nc2c1 | -2.55 ± 0.27
44 | Nc1c2ccccc2nc2ccccc12 | -1.9 ± 0.35
45 | O=C(Oc1cccc2cccnc12)c1ccccc1 | -0.0234 ± 0.66
